Target: Glucose transporter (Leishmania mexicana) (UniProt O61059)
Test: ST_JUDE_LEISH: Cytotoxicity at 2uM final concentration against transgenic Leishmania Mexicana promastigotes LmGT2 that are glucose transport deficient and complemented with the L. Mexicana glucose transporter 2. Activity is measured by DNA content using SYBR green in vitro
Assay type: functional

Compound	inhibition [%]
COC(=O)Nc1ccc(-c2ccc(C(=O)NC3CCN(C[C@H](O)c4ccnc5ccc(OC)cc45)CC3)cc2)c(C)c1	-1.03
Nc1nc(N)c2cc(NS(=O)(=O)c3ccc(-c4ccccc4)cc3)ccc2n1	3.56
O=C(Nc1cccc(-c2nn3ccccc3c2-c2ccnc(Nc3ccc(-c4cc[nH]n4)cc3)n2)c1)c1c(F)cccc1F	1.44
CN(CCCN(C)c1cc(NC(=O)c2ccc(F)cc2)ccn1)Cc1cccc(F)c1	4.86
O=C(Nc1cccc(F)c1)N1CCC(NS(=O)(=O)c2ccc(Br)cc2)CC1	2.63
COCCOc1cc(C)c(C2CCN(CCCCNC(=O)c3ccc(NC(=O)c4ccc(Cl)cc4)cc3)CC2)cc1C	8.98
COc1ccc(-c2cc(C(=O)N[C@@H](CC3CCCCC3)C(=O)NC3CCCc4ccccc43)ccc2O)cc1 (some centres undefined)	1.1
CCCCNC(=O)[C@H](CC1CCCCC1)NC(=O)c1ccc(O)c(-c2cccc(C(F)(F)F)c2)c1	3.61
CC1CN(Cc2cccc(F)c2)CCN1c1ccc(NC(=O)c2cccs2)cc1 (centres undefined)	-2.09
CCCC(C)NC(=O)c1cnn(-c2ccc(C(C)(C)C)cc2)c1OCc1ccc(Br)cc1 (centres undefined)	5.11
Nc1nc(N)c2c(ccc3c2ccn3Cc2cccc3ccccc23)n1	88.4
FC(F)(F)c1ccc2[nH]c(-c3ccc(-c4ccc(CNCc5ccccc5)cc4)cc3)nc2c1	6.47
CNC(=O)NC1=NC(C)(C)N(OCCCOc2cc(Cl)c(Cl)cc2Cl)C(N)=N1	11.6
Cc1ccc(CNC(=O)[C@H](CC(C)C)Nc2cc(C)nc(NCc3ccccc3C)n2)cc1	3.14

From ChEMBL document CHEMBL3433997, “St. Jude Leishmania screening dataset” (2016)
